Experiment [1] is described as follows: sensitizers of A549 cells to miR-34 induction, primary screen, imaging, A549 dox-inducible miR-34, nuclei and caspase counts (AID 1347080). Further: test concentration not given here. Particulars: A549 miR-34 inducible, Hoechst nuclei count, 48 h.
A short description of experiment [2]: survival rescue of mitochondrial mutant cells in low glucose, primary screen, MELAS cybrids, Rieske KO mouse fibroblasts, CellTiter-Glo (AID 1508586;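 active means mean z-score across replicates of 1.96 or higher in either the MELAS or the Rieske mutant cell line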;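 further: test concentration not given here; z relative to plate mean and SD of compound and empty wells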). A general note: Cellular ATP, detected with luciferase, serves as a proxy for viable cell number.
Experiment [3] can be described thus: viability rescue of complex I mutant cybrids, primary screen, cell-based, galactose medium, ATP luminescence (AID 1645843;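 active means z-score of at least 1.8 in each of two replicates, scored against plate mean and spread of sample wells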;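 further: positive z means more ATP and so rescue of galactose-driven cybrid death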). The conditions noted are these: complex I mutant cybrid cells, 72 h, stronger effect = higher value.
Setting [4] is: stronger effect = lower value, cell number ratio, induced over uninduced.
Setting [5] is: measured here: relative caspase fold change +Dox/-Dox.
Setting [6] is: measured here: total cells with miR-34 induction, stronger effect = lower value.
[7] abbreviates: measured here: total cells without miR-34 induction.
Setting [8] is: MELAS cybrid survival, CellTiter-Glo 48 h, stronger effect = higher value.
The mark [9] stands for this setting: Rieske KO mouse fibroblast survival, CellTiter-Glo 72 h.

Each structure is given as a SMILES string. Several values for one entry are separate records, joined by “and”; a condition that tells them apart may be missing. Identical values can stand only once. Activity calls are given as the source filed them.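 How the source made its calls, unless noted: active means compounds whose cell count with miR-34 switched on is under 0.7 times the count with it off; inactive means the rest.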

For the compound `O=C(CC1=CCCCC1)NCc1ccon1`, the fold change in experiment [1] (setting [4]) was 0.939 (inactive); in experiment [1] (setting [5]), 1.22. Also, the cell count in experiment [1] (setting [6]) turned out to be 9490; in experiment [1] (setting [7]), 10100. Besides, the z-score in experiment [2] (setting [8]) is 0.26 (inactive); in experiment [2] (setting [9]) it was -0.5; in experiment [3], -0.49 (inactive).
Turning to `CC(=O)c1sc(Nc2ccccc2)nc1C`, the fold change was 0.911 (inactive) in experiment [1] (setting [4]) and 0.648 in experiment [1] (setting [5]). Besides, the results for the cell count in experiment [1] (setting [6]) and in experiment [1] (setting [7]) were 8310 and 9120, respectively. For the same compound, the z-score in experiment [2] (setting [8]) is 3.09 (active); in experiment [2] (setting [9]), -0.213; in experiment [3] it was 0.63 (inactive).
As for `O=C(O)c1cnc(-c2ccccc2)[nH]1`, the fold change in experiment [1] (setting [4]) was 0.939 (inactive); in experiment [1] (setting [5]) it was 0.271. Besides, the figures for the cell count in experiment [1] (setting [6]) and in experiment [1] (setting [7]) were 8980 and 9570, respectively. For the same compound, the z-score in experiment [2] (setting [8]) is -0.137 (inactive); in experiment [2] (setting [9]), -0.215; in experiment [3], 0.375 (inactive).
As to `O=C(O)c1ccc(-c2ccc(F)cc2)cc1`, the fold change is 0.935 (inactive) in experiment [1] (setting [4]) and 1.32 in experiment [1] (setting [5]). Moreover, the figures for the cell count in experiment [1] (setting [6]) and in experiment [1] (setting [7]) were 7840 and 8390, respectively. In addition, the figures for the z-score in experiment [2] (setting [8]), in experiment [2] (setting [9]) and in experiment [3] were -0.835 (inactive), -0.109 and 0.26 (inactive), respectively.
With `COc1ccccc1C(=O)N1CCC(n2cc(-c3ccccn3)nn2)CC1`, the fold change in experiment [1] (setting [4]) was 0.917 (inactive); in experiment [1] (setting [5]), 1.29. Moreover, the cell count in experiment [1] (setting [6]) was 8760; in experiment [1] (setting [7]), 9560. Also, the results for the z-score in experiment [2] (setting [8]), in experiment [2] (setting [9]) and in experiment [3] were 0.129 (inactive), -0.319 and -0.23 (inactive), respectively.
For `COc1cccc(-n2cc(-c3ccnc(NCCc4cnc[nH]4)n3)cn2)c1`, the fold change in experiment [1] (setting [4]) is 0.891 (inactive); in experiment [1] (setting [5]), 1.29. In addition, the cell count in experiment [1] (setting [6]) came out at 7850; in experiment [1] (setting [7]), 8810. The z-score in experiment [2] (setting [8]) is -0.718 (inactive); in experiment [2] (setting [9]), 0.696; in experiment [3], 1.87 (inactive).
Regarding `COc1ccccc1-c1cnn(CC(=O)Nc2cc(C)nn2C)c1`, the fold change was 0.86 (inactive) in experiment [1] (setting [4]) and 2.23 in experiment [1] (setting [5]). Also, the cell count in experiment [1] (setting [6]) is 7820; in experiment [1] (setting [7]), 9090. Moreover, the z-score in experiment [2] (setting [8]) is 0.116 (inactive); in experiment [2] (setting [9]), -1.22; in experiment [3] it was -0.56 (inactive).
Regarding `NCCC(O)C(=O)NC1CC(N)C(OC2OC(CN)C(O)C(O)C2O)C(O)C1OC1OC(CO)C(O)C(N)C1O` (stereo not given), the fold change is 0.888 (inactive) in experiment [1] (setting [4]) and 0.936 in experiment [1] (setting [5]). The figures for the cell count in experiment [1] (setting [6]) and in experiment [1] (setting [7]) were 8210 and 9240, respectively. In addition, the z-score in experiment [2] (setting [8]) is -1.15 (inactive); in experiment [2] (setting [9]) it was -0.0039; in experiment [3], 0.985 (inactive).
On to `CCCN1CCCCC1C(=O)Nc1c(C)cccc1C` (stereo not given), for which the fold change is 0.891 (inactive) and 0.942 (inactive) in experiment [1] (setting [4]); 1.17 and 1.76 in experiment [1] (setting [5]). Moreover, the cell count was 9320 and 9310 in experiment [1] (setting [6]); 10500 and 9880 in experiment [1] (setting [7]). The z-score in experiment [2] (setting [8]) was 0.0955 (inactive); in experiment [2] (setting [9]), -0.512; in experiment [3], 0.57 (inactive).
Turning to `COc1ccc(S(=O)(=O)N2CCN(S(=O)(=O)c3ccc4c(c3)OCCO4)CC2)cc1`, the fold change in experiment [1] (setting [4]) was 0.881 (inactive); in experiment [1] (setting [5]), 0.373. In addition, the cell count was found to be 8270 in experiment [1] (setting [6]) and 9390 in experiment [1] (setting [7]). Further, the z-score was -0.316 (inactive) in experiment [2] (setting [8]), -0.269 in experiment [2] (setting [9]) and 0.51 (inactive) in experiment [3].
Consider `O=C(O)c1ccc(-c2cc(Cl)ccc2Cl)o1`, for which the fold change in experiment [1] (setting [4]) was 0.874 (inactive); in experiment [1] (setting [5]), 0.439. For the same compound, the cell count in experiment [1] (setting [6]) was found to be 8600; in experiment [1] (setting [7]) it was 9840. For the same compound, the z-score in experiment [2] (setting [8]) was -0.277 (inactive); in experiment [2] (setting [9]), 0.0393; in experiment [3], 0.44 (inactive).
In the case of `COc1ccccc1-c1noc(Cc2ccc3c(c2)OCO3)n1`, the figures for the fold change in experiment [1] (setting [4]) and in experiment [1] (setting [5]) were 0.864 (inactive) and 2.45, respectively. Moreover, the cell count in experiment [1] (setting [6]) stood at 7680; in experiment [1] (setting [7]), 8890. The z-score is 0.0213 (inactive) in experiment [2] (setting [8]), 1.35 in experiment [2] (setting [9]) and 1.62 (inactive) in experiment [3].
As for `CN(Cc1nc2ccc(Cl)cc2[nH]1)C(=O)c1n[nH]c2ccccc12`, the fold change in experiment [1] (setting [4]) is 0.846 (inactive); in experiment [1] (setting [5]), 1.41. Further, the figures for the cell count in experiment [1] (setting [6]) and in experiment [1] (setting [7]) were 6230 and 7360, respectively. Also, the values for the z-score in experiment [2] (setting [8]), in experiment [2] (setting [9]) and in experiment [3] were -0.529 (inactive), 0.953 and 1.46 (inactive), respectively.
For `O=C1CCCc2occ(C(=O)N3CCc4[nH]nc(Cc5ccccc5)c4C3)c21`, the fold change was 0.979 (inactive) in experiment [1] (setting [4]) and 0.441 in experiment [1] (setting [5]). In addition, the figures for the cell count in experiment [1] (setting [6]) and in experiment [1] (setting [7]) were 9440 and 9640, respectively. In addition, the z-score was -0.275 (inactive) in experiment [2] (setting [8]), -0.284 in experiment [2] (setting [9]) and -0.515 (inactive) in experiment [3].
As to `CC(=O)NC(CCCN=C(N)N)C(=O)O` (stereo not given), the results for the fold change in experiment [1] (setting [4]) and in experiment [1] (setting [5]) were 0.897 (inactive) and 0.717, respectively. The cell count stood at 8640 in experiment [1] (setting [6]) and 9630 in experiment [1] (setting [7]). Moreover, the values for the z-score in experiment [2] (setting [8]), in experiment [2] (setting [9]) and in experiment [3] were -1.33 (inactive), -0.192 and 0.785 (inactive), respectively.
`COc1ccc(C(=O)O)cc1`: the fold change in experiment [1] (setting [4]) is 0.947 (inactive); in experiment [1] (setting [5]), 0.667. For the same compound, the cell count in experiment [1] (setting [6]) is 9110; in experiment [1] (setting [7]), 9620. Further, the z-score in experiment [2] (setting [8]) was -0.37 (inactive); in experiment [2] (setting [9]) it was -0.0461; in experiment [3], -0.635 (inactive).
`COc1nc2ccccc2cc1-c1nnc2ccccn12`: the fold change in experiment [1] (setting [4]) was 0.94 (inactive); in experiment [1] (setting [5]) it was 1.24. Further, the cell count in experiment [1] (setting [6]) was 7160; in experiment [1] (setting [7]) it was 7610. Further, the z-score was -0.729 (inactive) in experiment [2] (setting [8]), -1.23 in experiment [2] (setting [9]) and -0.505 (inactive) in experiment [3].
In the case of `COc1cccc(-c2noc(Cc3ccc4c(c3)OCO4)n2)c1`, the fold change is 0.929 (inactive) in experiment [1] (setting [4]) and 1.11 in experiment [1] (setting [5]). The values for the cell count in experiment [1] (setting [6]) and in experiment [1] (setting [7]) were 9000 and 9680, respectively. Moreover, the z-score was 0.523 (inactive) in experiment [2] (setting [8]), 0.163 in experiment [2] (setting [9]) and 2.67 (active) in experiment [3].
As for `CC(C)c1nc(CN(C)C(=O)NC(C(=O)NC(Cc2ccccc2)CC(O)C(Cc2ccccc2)NC(=O)OCc2cncs2)C(C)C)cs1` (stereo not given), the fold change is 0.948 (inactive) and 0.95 (inactive) in experiment [1] (setting [4]); 1.44 and 0.946 in experiment [1] (setting [5]). The cell count in experiment [1] (setting [6]) is 7230 and 6000; in experiment [1] (setting [7]), 7630 and 6320. Also, the z-score in experiment [2] (setting [8]) is -0.434 (inactive); in experiment [2] (setting [9]) it was 0.643; in experiment [3], -0.03 (inactive).
In the case of `O=C(O)c1ccc(-c2ccccc2Cl)o1`, the fold change was 0.867 (inactive) in experiment [1] (setting [4]) and 0.416 in experiment [1] (setting [5]). Moreover, the cell count in experiment [1] (setting [6]) came out at 7840; in experiment [1] (setting [7]), 9050. In addition, the z-score in experiment [2] (setting [8]) was -0.894 (inactive); in experiment [2] (setting [9]) it was 0.4; in experiment [3], 0.53 (inactive).

These data come from PubChem BioAssay.
